According to PubChem BioAssay (Tox21):
Records with an inconclusive call do not appear. Activity calls are given as the source filed them. Unless noted, the call rests on the fitted dose curve; in most records, active means well fitted curve in the direction sought with a large enough effect in the repeat runs; inconclusive means weak or mixed curves; inactive means no such curve, though single readings can be large; an effect the other way counts as inactive or inconclusive.

What was measured:
[1] = molecular target: Nuclear receptor subfamily 1 group I member 3 (Homo sapiens) (UniProt Q14994); assay: qHTS assay to identify small molecule agonists of the constitutive androstane receptor (CAR) signaling pathway (AID 1224839);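 further: HepG2 cells stably carrying human CAR and a CYP2B6 luciferase reporter; series mostly up to about 92 µM; nearly all actives have a fitted effect of over 15% in size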
Nuclear receptor subfamily 1 group I member 3 (Homo sapiens), sequence (Q14994 whole entry, looked up): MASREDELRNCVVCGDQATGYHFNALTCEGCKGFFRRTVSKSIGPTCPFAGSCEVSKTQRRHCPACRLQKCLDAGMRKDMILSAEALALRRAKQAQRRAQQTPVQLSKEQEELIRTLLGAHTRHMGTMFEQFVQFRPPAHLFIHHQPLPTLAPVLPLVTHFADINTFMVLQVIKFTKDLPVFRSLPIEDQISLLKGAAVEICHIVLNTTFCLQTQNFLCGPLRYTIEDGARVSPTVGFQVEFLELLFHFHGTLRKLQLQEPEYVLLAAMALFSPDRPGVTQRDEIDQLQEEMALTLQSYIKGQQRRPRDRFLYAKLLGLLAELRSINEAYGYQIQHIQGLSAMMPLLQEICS
Procedure, shortened: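 Luminescence read-out (ONE-Glo, 30 min, room temperature) from double-stable HepG2-CYP2B6-hCAR cells exposed 24 h to 15-point compound series in presence of 0.75 uM PK11195 final.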

[2] = qHTS assay to identify small molecule antagonists of the estrogen related receptor signaling pathway with the pleiotropic PPARgamma coactivator (PGC) from Tox21 10K library - cell viability counter screen (AID 1224840; active means well fitted cell-killing curve with a large enough effect in the repeat runs, not every such curve was filed as active; further: nearly all actives have a fitted effect of over 40% in size)
Procedure, shortened: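 Compounds in DMSO, alongside positive and negative controls, were pinned onto PGC/ERR cells (2,000 per well). Exposure lasted 17.5 hours at 37 C, followed by a 30-minute CellTiter-Fluor incubation and fluorescence reading.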

[3] = molecular target: Thyrotropin receptor (Homo sapiens) (UniProt P16473); assay: qHTS assay to identify small molecule agonists of the thyroid stimulating hormone receptor (TSHR) signaling pathway (AID 1224843; calls by dose curve; further: nearly all actives have a fitted effect of over 45% in size)
Thyrotropin receptor (Homo sapiens), sequence (P16473 whole entry, looked up): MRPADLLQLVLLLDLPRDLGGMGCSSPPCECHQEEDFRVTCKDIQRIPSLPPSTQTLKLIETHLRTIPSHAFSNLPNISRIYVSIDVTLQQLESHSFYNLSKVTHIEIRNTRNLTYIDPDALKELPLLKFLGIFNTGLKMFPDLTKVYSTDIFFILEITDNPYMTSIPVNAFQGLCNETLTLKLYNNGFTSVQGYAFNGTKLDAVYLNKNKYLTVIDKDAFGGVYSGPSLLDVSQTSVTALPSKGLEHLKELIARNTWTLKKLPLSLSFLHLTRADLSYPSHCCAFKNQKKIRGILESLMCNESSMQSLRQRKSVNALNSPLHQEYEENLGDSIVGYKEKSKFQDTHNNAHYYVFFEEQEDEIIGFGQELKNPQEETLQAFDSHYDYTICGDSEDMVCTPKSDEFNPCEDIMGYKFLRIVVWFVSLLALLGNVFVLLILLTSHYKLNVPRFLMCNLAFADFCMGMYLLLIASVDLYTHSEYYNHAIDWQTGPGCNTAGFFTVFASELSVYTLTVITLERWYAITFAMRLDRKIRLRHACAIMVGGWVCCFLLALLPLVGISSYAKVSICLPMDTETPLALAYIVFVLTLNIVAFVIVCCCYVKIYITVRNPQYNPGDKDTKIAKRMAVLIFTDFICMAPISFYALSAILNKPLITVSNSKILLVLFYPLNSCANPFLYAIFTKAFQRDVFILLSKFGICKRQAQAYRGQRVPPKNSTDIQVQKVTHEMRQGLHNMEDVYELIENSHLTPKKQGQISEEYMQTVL
Procedure, shortened: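 Cell line HEK293 with TSHR; density 800/well. Exposure 30 min RT. Readout HTRF cAMP (cAMP-d2/anti-cAMP-cryptate), 1 h RT before reading.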

[4] = qHTS assay to identify small molecule agonists of the hypoxia (HIF-1) signaling pathway - cell viability counter screen (AID 1224844; calls by dose curve; further: nearly all actives have a fitted effect of over 50% in size)
Procedure, shortened: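 Luminescent ATP content (CellTiter-Glo, 30 min, room temperature) served as the viability measure in HRE-bla ME-180 cells exposed to compounds for 17 hrs in low-serum medium (0.5% dialyzed FBS).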

[5] = qHTS assay to identify small molecule agonists of H2AX (AID 1224845; active means well fitted activation curve with a large enough effect in the signal ratio in the repeat runs, not every such curve was filed as active; the % refers to the signal ratio)
Procedure, shortened: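 Wild-type CHO-K1 cells plated overnight, then exposed 3 hr at 37C to compounds at 15 concentrations (0.76% DMSO). Lysed, then HTRF anti-pH2AX(S139)-cryptate/anti-H2AX-d2 detection after 24 hr at room temperature; emissions 665 and 620 nm.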

[6] = qHTS assay to identify small molecule agonists of the hypoxia (HIF-1) signaling pathway (AID 1224846; active means well fitted activation curve with a large enough effect in the signal ratio in the repeat runs, not every such curve was filed as active; the % refers to the signal ratio)
Procedure, shortened: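 Measured by blue/green FRET after loading CCF4-AM: beta-lactamase expressed from a hypoxia response element in ME-180 cells. Test agents were delivered in DMSO and left 17 hrs; cells had been plated 5 hrs earlier in low-serum (0.5% dialyzed FBS) medium.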

[7] = qHTS assay to identify small molecule agonists of H2AX - cell viability counter screen (AID 1224847; calls by dose curve; further: top concentration of the series differs between compounds; nearly all actives have a fitted effect of over 30% in size)
Procedure, shortened: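 CHO-K1 wt, 1000 cells/well, o/n 37C; cpds 15 conc, 3 h 37C, 0.76% DMSO; CellTiter-Glo, 30 min RT, luminescence.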

[8] = qHTS RealTime-Glo MT Cell Viability Assay in HepG2 cells - 24 hour (AID 1224867); further: nearly all actives have a fitted effect of over 50% in size
Procedure, shortened: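 HepG2 cells were seeded at 600 cells/well together with NanoLuc luciferase and a cell-permeant prosubstrate, preincubated 5 h at 37 C/5% CO2, then pin-dosed with compounds in DMSO. Nonlytic luminescence from viable cells was read at each time point.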

[9] = qHTS RealTime-Glo MT Cell Viability Assay in HEK293 cells - 32 hour (AID 1224868); further: top concentration of the series differs between compounds; nearly all actives have a fitted effect of over 50% in size
Procedure, shortened: (§1)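 HEK293 cells were seeded at 600 cells/well together with NanoLuc luciferase and cell-permeant prosubstrate, preincubated 5 h at 37 C/5% CO2, then given compound in DMSO by pintool. Luminescence from viable-cell prosubstrate reduction was read repeatedly over 40 h.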

[10] = A CellTox Green Cytotoxicity Assay to monitor cytotoxicity in HEK293 cells - 0 hour (AID 1224869); further: nearly all actives have a fitted effect of over 50% in size
Procedure, shortened: (§2)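 Each value comes from one timepoint of a single continuous run in which HEK293 cells with CellTox Green were exposed to compound for up to 40 h at 37 C, dye fluorescence rising with cell death.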

[11] = qHTS RealTime-Glo MT Cell Viability Assay in HepG2 cells - 40 hour (AID 1224870); further: nearly all actives have a fitted effect of over 50% in size
Procedure, shortened: (§3)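 HepG2 cells mixed with RealTime-Glo MT reagents (NanoLuc plus cell-permeant prosubstrate) were seeded at 600 cells/well, incubated 5 h at 37 C/5% CO2, then pinned with compounds in DMSO; nonlytic luminescence tracked viability during 40 h treatment.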

[12] = A CellTox Green Cytotoxicity Assay to monitor cytotoxicity in HEK293 cells - 40 hour (AID 1224871); further: nearly all actives have a fitted effect of over 45% in size
Procedure, shortened: as §2

[13] = qHTS RealTime-Glo MT Cell Viability Assay in HEK293 cells - 16 hour (AID 1224872)
Procedure, shortened: as §1

[14] = qHTS RealTime-Glo MT Cell Viability Assay in HEK293 cells - 40 hour (AID 1224874); details: RealTime-Glo luminescence; max response: stronger effect = lower value; further: nearly all actives have a fitted effect of over 50% in size
Procedure, shortened: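 qHTS format; HEK293 cells with NanoLuc/prosubstrate reagent, 37 C/5% CO2 for 5 h pre-dosing; compounds 23 nL in DMSO; luminescence at each time point reflects viable cells.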

[15] = qHTS RealTime-Glo MT Cell Viability Assay in HepG2 cells - 8 hour (AID 1224873); further: nearly all actives have a fitted effect of over 55% in size
Procedure, shortened: as §3

[16] = A CellTox Green Cytotoxicity Assay to monitor cytotoxicity in HEK293 cells - 24 hour (AID 1224875); further: series mostly up to about 77 µM; nearly all actives have a fitted effect of over 45% in size
Procedure, shortened: as §2
On the % scale 0 is the no-effect control and ±100 the full control effect.

CCCSSCCC
inactive: Potency [1] | outcome [2] | outcome [3] | outcome [4] | outcome [5] | outcome [6] | outcome [7] | outcome [8] | Potency [9] | Potency [10] | outcome [11] | Potency [12] | Potency [13] | max response [14] 2.19%

CCCCSCCCC
inactive: Potency [1] | outcome [2] | outcome [3] | outcome [4] | outcome [5] | outcome [6] | outcome [7] | outcome [8] | Potency [9] | outcome [11] | Potency [12] | Potency [13] | outcome [15] | max response [14] 1.22% | Potency [16]

CC(O)CC(C)O (centres undefined)
inactive: Potency [1] | outcome [2] | outcome [3] | outcome [4] | outcome [5] | outcome [6] | outcome [7] | outcome [8] | Potency [9] | Potency [10] | outcome [11] | Potency [12] | Potency [13] | outcome [15] | max response [14] 0.995% | Potency [16]

COP(=O)(O)OP(=O)(O)OC
inactive: Potency [1] | outcome [2] | outcome [3] | outcome [4] | outcome [5] | outcome [6] | outcome [7] | Potency [9] | Potency [10] | outcome [11] | Potency [12] | Potency [13] | outcome [15] | max response [14] 5.3% | Potency [16]

O=C(Cn1ccnc1[N+](=O)[O-])NCc1ccccc1
inactive: Potency [1] | outcome [2] | outcome [3] | outcome [4] | outcome [5] | outcome [6] | outcome [7] | outcome [8] | Potency [9] | outcome [11] | Potency [12] | Potency [13] | outcome [15] | max response [14] -1.45% | Potency [16]

CCOC(CN1CCN(CC(C)C(=O)c2ccccc2)CC1)c1ccccc1 (centres undefined)
inactive: activation [1] -1.5% [at 19 µM] | viability change, negative = cytotoxic [2] -2.82% [at 19 µM] | activation [3] -4.32% [at 19 µM] | activity change, negative = cytotoxicity [4] 0.0048% [at 15.8 µM] | activation (H2AX phosphorylation) [5] -1.86% [at 31.6 µM] | activation [6] 1.68% [at 15.8 µM] | activity change, negative = cytotoxicity [7] -1.65% [at 31.6 µM] | activity change, negative = cytotoxic [9] -29.5% [at 15.8 µM] | cytotoxicity [10] -3.29% [at 15.8 µM] | activity change, negative = cytotoxic [11] 0.0501% [at 15.8 µM] | cytotoxicity increase [12] -2.53% [at 15.8 µM] | viability change, negative = cytotoxic [15] -2.57% [at 15.8 µM] | max response [14] -27.6% | activity change [16] -4.62% [at 15.8 µM, stronger effect = higher value]

NCCOCCN
inactive: Potency [1] | outcome [2] | outcome [3] | outcome [4] | outcome [5] | outcome [6] | outcome [7] | Potency [9] | Potency [10] | outcome [11] | Potency [12] | Potency [13] | outcome [15] | max response [14] 1.68%

CCO[Si](CC)(OCC)OCC
inactive: Potency [1] | outcome [2] | outcome [3] | outcome [4] | outcome [5] | outcome [6] | outcome [8] | Potency [9] | Potency [10] | outcome [11] | Potency [12] | Potency [13] | outcome [15] | max response [14] -9.96% | Potency [16]

CCCCCCCCCCCCCCCCCCOCCO
inactive: activation [1] -0.275% [at 19 µM] | viability change, negative = cytotoxic [2] -0.639% [at 19 µM] | activation [3] -2.81% [at 19 µM] | activity change, negative = cytotoxicity [4] 16.8% [at 15.8 µM] | activation (H2AX phosphorylation) [5] -3.63% [at 31.6 µM] | activation [6] 0.444% [at 15.8 µM] | activity change, negative = cytotoxicity [7] -6.52% [at 31.6 µM] | activity change, negative = cytotoxicity [8] -2.19% [at 15.8 µM] | activity change, negative = cytotoxic [9] -2.29% [at 15.8 µM] | cytotoxicity [10] 1.2% [at 15.8 µM] | activity change, negative = cytotoxic [11] -6.69% [at 15.8 µM] | cytotoxicity increase [12] 8.77% [at 15.8 µM] | activity change, negative = cytotoxicity [13] -4.86% [at 15.8 µM] | max response [14] -1.04% | activity change [16] 5.76% [at 15.8 µM, stronger effect = higher value]

C=CCCCCCCCCC(=O)OCCCC
inactive: Potency [1] | outcome [2] | outcome [3] | outcome [4] | outcome [5] | outcome [6] | outcome [8] | Potency [9] | Potency [10] | outcome [11] | Potency [12] | Potency [13] | max response [14] 7.61% | Potency [16]

CN(C)CC/C=C1/c2ccccc2COc2ccc(CC(=O)O)cc21
inactive: Potency [1] | outcome [2] | outcome [3] | outcome [4] | outcome [5] | outcome [6] | Potency [10] | Potency [12] | Potency [16]

Cn1c(=O)c2c(ncn2CCO)n(C)c1=O
inactive: Potency [1] | outcome [2] | outcome [3] | outcome [4] | outcome [5] | outcome [7] | outcome [8] | Potency [9] | Potency [10] | outcome [11] | Potency [12] | Potency [13] | outcome [15] | max response [14] 3.56% | Potency [16]

CCOCCOCC
inactive: Potency [1] | outcome [2] | outcome [3] | outcome [4] | outcome [5] | outcome [7] | outcome [8] | Potency [9] | Potency [10] | outcome [11] | Potency [12] | Potency [13] | max response [14] 2.51% | Potency [16]

CN(C)CCN(C)CCO
inactive: Potency [1] | outcome [2] | outcome [3] | outcome [4] | outcome [5] | outcome [8] | Potency [9] | Potency [10] | outcome [11] | Potency [12] | Potency [13] | outcome [15] | max response [14] 5.64% | Potency [16]
